The results in this text go back to the supplement of paper PMC7156485.

The structures appear in SMILES notation. Where “and” joins values, the source holds several entries; their conditions need not be identical. Equal entries are not always repeated. ± gives the standard deviation of the averaged measurements.
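Also: TDF denotes transformed human dermal fibroblasts of mesenchymal origin.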

The experiment deals with HCC1569. In words: cell number relative to DMSO (% of DMSO); higher = more cells (less growth inhibition / toxicity). The conditions noted are these: concentration: 10 µM; 24 h. In short, it runs like this: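 After 24 h at 37 °C with compounds at 10 µM, in triplicate, HCC1569 and TDF cells were fixed with 3.7% formaldehyde. Immunostaining used a rabbit anti-H1.0 antibody and an AlexaFluor 647 secondary, with DAPI, and six fields per well were imaged at ×10. H1.0 nuclear intensity or cell number is presented as percent of the plate control, from the median of replicates, with HCC1569 values smoothed for positional effects.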
`CSC(=S)NCc1c[nH]c2ccccc12` [Brassinin] had a cell number of 100.
The result for `CS(=N)(=O)CCC(N)C(=O)O` [L-Methionine sulfoximine] reads 103; that for `CC(C)CC(NP(=O)([O-])OC1OC(C)C(O)C(O)C1O)C(=O)NC(Cc1c[nH]c2ccccc12)C(=O)[O-].[Na+].[Na+]` (centres undefined) [Phosphoramidon disodium], 99.6.
With `O=[N+]([O-])c1cc(O)c(O)c([N+](=O)[O-])c1` [3,5-Dinitrocatechol], the cell number came out at 98.6.
With `CC(C)NCC(O)c1ccc(N)c(C#N)c1` (centres undefined) [Cimaterol], the cell number was determined as 103.
As to `NC(Cn1oc(=O)[nH]c1=O)C(=O)O` (centres undefined) [Quisqualic acid], the cell number was determined as 100.
On to `NC(CCP(=O)(O)O)C(=O)O` (racemic), for which the cell number amounted to 99.4.
Take `CCCCCCCCCCCCCCCCOCC(O)COP(=O)([O-])OCC[N+](C)(C)C` (centres undefined): the cell number was 101.
`CCC1CN2CCc3cc(OC)c(OC)cc3C2CC1CC1NCCc2cc(OC)c(OC)cc21.Cl.Cl` (centres undefined): the cell number came to 60.
`COC(=O)c1cc2c(cn1)[nH]c1ccccc12` [Methyl beta-carboline-3-carboxylate] came in with a cell number of 98.8.
`CC1OC(OC2CC(O)C3(CO)C4C(O)CC5(C)C(C6=CC(=O)OC6)CCC5(O)C4CCC3(O)C2)C(O)C(O)C1O` (centres undefined) [Ouabain] returned a cell number of 46.2.
In the case of `CCCCCC=CCC=CCC=CCCCCCCC(=O)NCCO` [Anandamide (20:3,n-6)] it was 101; in that of `COc1cc(=O)oc(C=CC=CC=CC(C)=CC2(C)OC(C)C(C)(O)C2O)c1C` (centres undefined) [Citreoviridin], 36.3; in that of `COc1ccc2c(c[n+](C)c3c4cc5c(cc4ccc23)OCO5)c1OC.[Cl-]` [Chelerythrine Chloride], 90.9.
Consider `CC1(O)CC23CC(O)C4(O)C(CC(O)C4(C)C)C(C)(O)C2CCC1C3O` (centres undefined) [Grayanotoxin III], for which the cell number was 99.6.
For `CC(C(O)CCC(C)(C)O)C1CCC2(O)C3=CC(=O)C4CC(O)C(O)CC4(C)C3CCC12C` (centres undefined) [Ecdysone], the cell number stood at 103.
Turning to `CC12NC(Cc3ccccc31)c1ccccc12.O=C(O)C=CC(=O)O` (single isomer, unassigned; (+)) [(+)-MK-801 hydrogen maleate], the cell number was 103.
The result for `Cl.Oc1ccc2c3c1OC1C(O)CCC4(O)C(C2)N(CC2CCC2)CCC314` (centres undefined) [Nalbuphine hydrochloride] reads 105.
Take `CC(=O)OC1C2C(OC(=O)Cc3ccccc3)C(C)CC2(OC(C)=O)C(=O)C(C)=CC2C(CCC13CO3)C2(C)C` (centres undefined) [Euphorbiasteroid]: the cell number amounted to 102.
In the case of `Cl.NCCc1ccc(O)cc1` [4-Hydroxyphenethylamine hydrochloride] it was 96.2.
Take `CC(N)c1cccc(Cl)c1Cl.Cl` (racemic): the cell number was 100.
For `COc1cc2c(c(OC)c1OC)-c1ccc(OC)c(=O)cc1C(NC(C)=O)CC2` (centres undefined) [Colchicine], the cell number is 57.57 ± 0.52.
In the case of `C=C1C(C)C2C(Cc3ccccc3)NC(=O)C23C(OC(C)=O)C=CC(C)(O)C(=O)C(C)CC=CC3C1O` (centres undefined) [Cytochalasin D] it was 69.1; in that of `CC1=CC(=O)c2c(O)cccc2C1=O` [Plumbagin], 39.
The result for `CC=C(C)C(=O)OC1CCC2(C)C3CCC4C5(O)CC(O)C6(O)C(CN7CC(C)CCC7C6(C)O)C5(O)CC42OC13O` (centres undefined) [Cevadine] reads 99.9; that for `COc1cccc(C2(O)CCCCC2CN(C)C)c1` (centres undefined) [Tramadol], 100; that for `CCCN1CCOC2c3cc(O)ccc3OCC21.Cl` (stereo not drawn) [S(+)-PD 128,907 hydrochloride], 103.
`CC1=C(C)C(=O)C(CCC(C)(O)CCCC(C)CCCC(C)CCCC(C)C)=C(C)C1=O` (racemic) returned a cell number of 99.
In the case of `CN1CC(CO)C=C2c3cccc4[nH]cc(c34)CC21` (centres undefined) [Lysergol] it was 100; in that of `O=C1NC(=O)c2c1c1c3ccccc3[nH]c1c1[nH]c3ccccc3c21`, 98.8.
With `CCN1CC2(C)CCC(O)C34C5CC6C(OC)CC(O)(C(CC23)C14)C5C6O` (centres undefined) [Karakoline], the cell number came out at 103.2 ± 0.75.
The result for `Cc1cc(C(=O)CN2CCCC2)c(C)n1-c1ccc(F)cc1` reads 99; that for `O=C1NC(=O)c2c1c1c3ccccc3n3c1c1c2c2ccccc2n1C1CCC3O1`, 77.9 and 77.4; that for `Cl.O=C(OC1CCN(CCCl)CC1)C(c1ccccc1)c1ccccc1` [4-Diphenylacetoxy-N-(2-chloroethyl)piperidine hydrochloride], 98.2.
In turn, `CN1Cc2c(ccc3c2OCO3)C2C(O)Cc3cc4c(cc3C21)OCO4` (single isomer, unassigned; (+)) [(+)-Chelidonine] displayed a cell number of 58.
Take `CN1CCC2(CCN3CCc4c(oc5ccccc45)C3C2)N(C)C1=O.Cl` (centres undefined): the cell number was determined as 102.
With `CC(C)C1(NC(=O)C2C=C3c4cccc5[nH]cc(c45)CC3N(C)C2)OC2(O)C3CCCN3C(=O)C(Cc3ccccc3)N2C1=O` (centres undefined) [Ergocristine], the cell number worked out at 102.
Compound `CC(CCc1ccccc1)NC(C)C(O)c1ccc(O)cc1.Cl` (centres undefined) [Buphenine.HCl] returned a cell number of 101.
The result for `OC1CN2CCCC(O)C2C1O` (centres undefined) [Swainsonine] reads 100.
